High-throughput results deposited in PubChem BioAssay by National Center for Advancing Translational Sciences (NCATS).
IL1B secr inh = inhibitors of inflammasome signaling (IL-1 beta secretion); 360,000 tested, 4.7% active; activity change, % at 57.5 µM; THP-1 LPS/ATP IL-1B secretion, AlphaLISA, 16 h; hits give low values; in the data active means activity change below about -50%; inconclusive means mostly about -30% to -49%
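THP-1 cells pretreated 1 hr with compounds (up to 57.5 uM final), then stimulated with LPS (250 ng/mL final) plus ATP (1.25 mM final); secreted IL-1B measured by AlphaLISA after 16 hr, decreased signal indicating inhibition.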
HT1080 IDH1KD tx = kills HT-1080 cells with IDH1 knockdown; HT-1080 IDH1 knockdown viability, ATP luminescence, 48 h; Potency, µM (top dose mostly 46.1 µM), for the others: at the top dose activity, negative = toxicity, most hits filed as cytotoxic; 360,000 tested, 2% active;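 further: potency means the concentration at half of the fitted maximal effect; 0% = DMSO wells and -100% = cell-free medium wells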
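IDH1KD HT-1080 cells, 750/well, RPMI + 5% FBS; compound pinned after 2 h settling; 48 h, 37 °C; CellTiter-Glo luminescence; % activity normalised to DMSO and no-cell wells; curves fitted, classed by r2 and efficacy.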
TDP1 cell noCPT = qHTS for Inhibitors of human tyrosyl-DNA phosphodiesterase 1 (TDP1): qHTS in cells in absence of CPT; AID 686978, 2013; DT40 Tdp1-/- hTDP1 cells, no CPT, ATP luminescence, 48 h; Potency, µM (doses to about 46.2 µM), without a hit: top-dose activity change, negative = growth inhibition, usual class: inhibitors; 420,000 tested, 15% active; further: potency means the concentration at half of the fitted maximal effect; nearly all actives have a fitted effect of over 55% in size
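Growth of hTDP1-complemented DT40 Tdp1-knockout cells is measured by ATP luminescence after at least 48 hr compound exposure at 37 °C, with DMSO substituting for the 20 nM CPT used in the parallel screen.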
TDP1 cell CPT = DT40-hTDP1 cell growth loss with CPT; chicken DT40 Tdp1-/-;hTDP1 cells + 20 nM CPT, ATP luminescence, 48 h; Potency, µM (titrated, usually from 46.2 µM), for the others: at the highest dose activity change, negative = growth inhibition, actives largely listed as inhibitors; 420,000 tested, 12% active; AID 686979; further: potency means the concentration at half of the fitted maximal effect; nearly all actives have a fitted effect of over 55% in size
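Cell growth measured by CellTiter-Glo luminescence after a minimum 48 h, 37 C compound exposure with 20 nM CPT in Tdp1-knockout DT40 cells stably expressing hTDP1, seeded 400/well; qHTS titration format.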
HT1080-NT tox = kills 2HG-producing HT-1080-NT fibrosarcoma cells; 360,000 tested, 1.6% active; AID 686970; HT-1080-NT fibrosarcoma viability, CellTiter-Glo ATP luminescence, 48 h; Potency, µM (series often up to 46.1 µM), inactives show at the highest dose activity, negative = less viability, actives largely listed as cytotoxic;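 further: NT is the 2HG producing partner of a matched IDH1 knockdown line; potency means the concentration at half of the fitted maximal effect; 0% = DMSO-treated cells and -100% = media-only wells without cells; nearly all actives have a fitted effect of over 55% in size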
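HT-1080-NT fibrosarcoma cells (2HG-overproducing), 750 cells/well in RPMI with 5% FBS, dosed after 2 h and incubated 48 h at 37C. CellTiter-Glo luminescence normalized to DMSO and no-cell wells; concentration-response curves fitted and classed.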
An asterisk follows results filed as active; i = inactive; ? = inconclusive; . = no result given; [ ] = remark or other dose. Only some compounds are listed: those with a hit (about 19% of all), similar ones and a draw of the others. Unless noted, the call rests on the fitted dose curve; in most records, active means well fitted curve in the direction sought with a large enough effect; inconclusive means small, poorly fitted or top-dose-only effect, or another doubt; inactive means no such curve, though single readings can be large; an effect the other way counts as inactive or inconclusive. Unless noted, on the % scale 0 is the no-effect control and ±100 the full control effect.

SMILES | IL1B secr inh | HT1080 IDH1KD tx | TDP1 cell noCPT | TDP1 cell CPT | HT1080-NT tox
CCN(C(=O)c1cc(OC)c(OC)c(OC)c1)C1CCCCC1 | 35 | -1% | 23µM* | ? | 2%
O=C(NCCc1csc(-c2cccnc2)n1)c1ccccc1 | -1 | 14% | -28% | -18% | 0%
CC(C)c1cc(C(=O)N/N=C/c2ccco2)n[nH]1 | -5 | 16% | 7% | -18% | 13%
COc1ccc(/C=N/Nc2nncc3ccccc23)c(OC)c1 | -16 | 12% | ? | 26µM* | 8%
O=C(COc1ccc(S(=O)(=O)N2CCCCC2)cc1)Nc1ccccc1F | -1 | -3% | -1% | -15% | -1%
C(=N\Nc1nncc2ccccc12)/c1ccccc1 | 8 | -8% | -20% | -4% | -12%
CCC(CC)COC(=O)C1=C(C)NC(=O)NC1c1cccc([N+](=O)[O-])c1 (configuration not stated) | -15 | -26% | ? | ? | -9%
CCCCC[C@H](C)N1C[C@@H](COCc2ccccc2)Oc2cc(N3CCC[C@H]3C(N)=O)ccc2S1(=O)=O | 0 | ? | ? | ? | ?
Cc1cccc(N2CCN(C(=O)Cn3sc4nc(C)cc(C)c4c3=O)CC2C)c1 (configuration not stated) | ? | ? | 4.6µM* | 3.7µM* | -18%
O=C(NCc1ccccc1)C(=O)NCC(c1cccs1)S(=O)(=O)c1ccccc1 (configuration not stated) | . | . | -18% | -23% | .
CCOc1ccc(NS(=O)(=O)c2cccc(C(=O)N(C)Cc3ccco3)c2)cc1 | -3 | 0% | ? | ? | 7%
O=S1(=O)CCOC[C@H](CC2CCCCC2)N1Cc1cccc(F)c1 | -14 | -1% | ? | ? | 1%
COCc1ccc(C(=O)N(C)CC2CCCN(CCc3ccccc3F)C2)o1 (configuration not stated) | 30 | 12% | -15% | -19% | 7%
Cc1[nH]n(-c2cccc(Cl)c2)c(=O)c1C=NCC(C)C | -10 | -19% | -3% | 10% | -19%
CC(C)Oc1cccc(C(=O)Nc2nnc([C@H]3C[C@H](O)[C@@H](CO)O3)s2)c1 | 5 | 14% | -1% | -7% | 9%
COc1ccc(/C=C/c2nnc(NC(=O)CC(C)C)s2)cc1 | 16 | -21% | ? | ? | ?
CCc1cccc(CC)c1NC(=O)C1CSC2(C)CCC(=O)N12 (configuration not stated) | -25 | 1% | 11% | -4% | -9%
Cc1cc(C)nc(Nc2ncc(O)n2-c2ccc(Br)cc2)n1 | -8 | 28% | -15% | -15% | 25%
CCCCCCCC/C=C\CCCCCCCCOC[C@H](COP(=O)([O-])OCC[N+](C)(C)C)OC(C)=O | . | . | 2%[4.12 µM] | 7%[4.12 µM] | .
CN(C)S(=O)(=O)c1cccc(-c2nnc(SCC(=O)NCCCCCC(=O)O)n2-c2ccc(F)cc2)c1 | 0 | 4% | -4% | 17% | 0%
Cc1cc(Cl)ccc1OCC(=O)NC1CCCC1 | -85* | -10% | 13µM* | 12µM* | ?
CCOc1cccc(CNc2ccc(O)cc2)c1OCc1ccccc1Cl | -5 | ? | 12µM* | 13µM* | ?
O=c1[nH]c2cc3c(cc2cc1CN(CCc1ccccc1)Cc1nnnn1CC1CCCO1)OCO3 (configuration not stated) | -9 | -4% | 23µM* | ? | 1%[9.24 µM]
COc1cc(Cl)ccc1OC1(C)CCN(Cc2cccc(OC)c2OC)C1 (configuration not stated) | -3 | ? | 16µM* | 13µM* | ?
CCOc1ccccc1-c1nc(-c2cc3ccc(C)cc3[nH]c2=O)no1 | -22 | -2% | ? | 26µM* | 1%
SMILES | IL1B secr inh | HT1080 IDH1KD tx | TDP1 cell noCPT | TDP1 cell CPT | HT1080-NT tox
NC(Cc1ccc(C(F)(F)F)cc1)c1csc(Nc2ncccn2)n1 (configuration not stated) | -53* | ? | 9.2µM* | 9.2µM* | ?
O=C(c1cccc([N+](=O)[O-])c1)N1CCN(c2ccc(Nc3ccccc3)nn2)CC1 | . | . | 21µM* | ? | .
COc1cc(OC)c(N(C)C(=O)c2sc3nc4n(c(=O)c3c2C)CCCC4)cc1Cl | . | . | 16µM* | ? | .
COc1ccc(N(CN2C(=O)C3CCCCC3C2=O)C(=O)c2ccco2)cc1 (configuration not stated) | -8 | -2% | 8% | 9% | 10%
CC(=O)n1cc([C@@H]2C=C(C(=O)NCc3ccccc3)O[C@H](OCc3ccc(CO)cc3)C2)c2ccccc21 | ? | -22% | 9.2µM* | 7.3µM* | -24%
COC(=O)c1ccc(CSc2nc3ccccc3[nH]2)o1 | 6 | 5% | -8% | -24% | 6%
CCN(CC)c1ccc2c(C)cc(=O)oc2c1 | 2 | . | -9% | 0% | .
CC(=O)Nc1ccc(NC(=O)c2sc3nc4n(c(=O)c3c2C)CCCCC4)cc1 | -8 | -15% | 10µM* | 12µM* | 0%
Cc1cc(C)c(S(=O)(=O)NCC(c2ccco2)N2CCc3ccccc3C2)c(C)c1 (configuration not stated) | -10 | 6% | ? | ? | 6%
C[C@@]12CCC[C@H]1C1CC[C@H]3C[C@H](O)CC[C@]3(C)C1CC2 (some centres not stated) | . | . | -8% | -6% | .
COC(=O)COc1ccc(S(=O)(=O)NCc2ccncc2)cc1 | 77 | -1% | 9.2µM* | 4.1µM* | -2%
Cc1nc2c3cc(F)ccc3n(CCN3CCCCC3)c2s1 | ? | ? | 7.3µM* | 6.5µM* | 21µM*
Cc1cc(Cl)ccc1NC(=O)NC1CCN(S(=O)(=O)c2ccc(F)cc2)CC1 | -7 | -8% | ? | 23µM* | -1%
Cc1ccc(C)c(S(=O)(=O)NCCCc2ccccc2)c1 | -57* | -14% | -15% | 32% | -10%
Cc1cc(C)cc(NC(=O)CCc2c(C)nc3c(c2C)c(=O)n(C)c(=O)n3C)c1 | . | . | 16µM* | ? | .
O=C(c1cc2ccccc2oc1=O)N(Cc1ccc2c(c1)OCO2)Cc1ccco1 | -10 | 9% | 9.2µM* | ? | -11%
CCC1CCCCN1Cc1nc(Cc2ccccc2Cl)no1 (configuration not stated) | 16 | 0% | ? | ? | 0%
Cc1ccc2[nH]c(=O)c3cc(C(=O)NCC4CCCO4)sc3c2c1 (configuration not stated) | -81* | 8% | ? | -10% | 13%
O=C(NCCn1c(C(F)(F)F)nc2ccccc21)[C@H]1CCCN1c1nc(CN2CCCCC2)cs1 | -21 | -2% | 5% | -8% | -2%
CCOc1ccccc1NC(=O)CSc1nc2cc(O)ccc2c(=O)n1-c1ccc(OC)c(OC)c1 | 34 | ? | ? | 18µM* | ?
COc1ccc(OC)c(NC(=O)COCc2cc(-c3ccc(F)cc3)on2)c1 | . | . | ? | 18µM* | .
O=[N+]([O-])c1ccccc1S(=O)(=O)NC1CCCC1 | 17 | 14% | -3% | 0% | 23%
Cc1cc(-c2nsc(=O)o2)c(S(C)(=O)=O)s1 | 0 | -5% | 16µM* | 21µM* | -2%
COc1ccc(/C=N\NC(=O)c2ccc([N+](=O)[O-])c(C)c2)cc1COc1ccccc1C(N)=O | i | -3% | -21% | -29% | 6%
